Data from PubChem BioAssay AID709 (SRMLSC, 2007).
The campaign covered roughly 65,000 compounds. About 3,600 (5.5%) were called active.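 Rule for the calls: active = at 10 µM, mean starting fluorescence two-fold or more over control wells; inactive = the rest.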 The entries come from a sample that favours actives as a whole.

Test: intrinsic fluorescence of library compounds, ex339/em460 – biochemical, MLSMR library, data from DPM-DC assay, artefact control, profiling panel (AID 709);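 note: signal is the first read of a kinetic run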
Conditions: compound autofluorescence, ex339/em460 nm, NADH buffer; at 10 µM; hits give high values; 1 = no-compound wells, NADH background

| Compound | fluorescence fold increase |
| --- | --- |
| Cc1nc(SC(C)C)[nH]c(=O)c1Cc1ccccc1 | 1.11 (inactive) |
| CCOC(=O)c1csc(NC(=O)c2ccc(S(=O)(=O)N3CCCC3)cc2)n1 | 2.49 (active) |
| COc1ccc(OCC(=O)N2CCOCC2)cc1 | 1.05 (inactive) |
| CCc1ccc(NC(=O)CSc2nc3ccccc3c(=O)n2CCN2CCOCC2)cc1 | 1.09 (inactive) |
| Clc1ccc(Cc2nn3c(-c4ccncc4)nnc3s2)cc1 | 1 (inactive) |
| CC(C)n1c(C(O)c2ccccc2)nc2ccccc21 (stereo unspecified) | 1.13 (inactive) |
| CN(C)CCCNC(=O)c1ccc2[nH]c3ccccc3c2c1 | 3.36 (active) |
| O=C(CSc1nnc(Cc2ccccc2)n1-c1ccccc1)N1CCOCC1 | 1.04 (inactive) |
| CCN(CC)S(=O)(=O)c1cccc(C(=O)Nc2cc(C)nn2-c2nc(C)cc(C)n2)c1 | 1.03 (inactive) |
| Cc1cccc(N=C2NC(=O)CS2)c1C | 1.01 (inactive) |
| O=C1[C@@H]2C(Cc3ccc(O)cc3)NC3(C(=O)Nc4ccc(F)cc43)[C@@H]2C(=O)N1c1ccc(F)cc1 (stereo partly specified) | 1.1 (inactive) |
| CCc1cc(=O)oc2cc(OCC(=O)N3CCCc4ccccc43)ccc12 | 1.26 (inactive) |
| CCOC(=O)c1c(C)oc2ccc(OCC(=O)N(CC)CC)cc12 | 1.07 (inactive) |
| Cc1cccn2c(=O)c3cc(C#N)c(=O)n(CCCN4CCOCC4)c3nc12 | 3.03 (active) |
| CC(=O)c1ccc(NC(=O)N[C@@H](Cc2ccccc2)C(=O)O)cc1 | 1.09 (inactive) |
| COc1ccc2nc(N3CCCC(O)C3)c(C#N)cc2c1 (stereo unspecified) | 2.58 (active) |
| COc1cccc(NC(=O)C(C)Oc2ccccc2)c1 (stereo unspecified) | 1.11 (inactive) |
| COC(=O)c1cn(C)c2ccc(S(=O)(=O)N3CC(C)CC(C)C3)cc2c1=O (stereo unspecified) | 0.95 (inactive) |
| CCOC(=O)c1[nH]c2ccc(OC)cc2c1NC(=O)CCN1CCN(Cc2ccccc2)CC1 | 2.37 (active) |
| COc1ccc(OC)c2sc(NC(=O)C3COc4ccccc4O3)nc12 (stereo unspecified) | 1.19 (inactive) |
| CC(C)C1N=C2c3ccccc3N=C(SCC(=O)c3ccc(O)c(O)c3)N2C1=O (stereo unspecified) | 1.21 (inactive) |
| O=C(CS(=O)(=O)Cc1ccccc1)Nc1cccnc1 | 1.1 (inactive) |
| O=C1CC(c2cccc(Br)c2)C2=C(CCCC2=O)N1 (stereo unspecified) | 2.04 (active) |
| COc1nc(Oc2ccc(=O)n(C)n2)nc(N(C)C)n1 | 1.04 (inactive) |

| Compound | fluorescence fold increase |
| --- | --- |
| C[N+]1(CCNC(=O)/C=N/O)CCCCC1 | 1.1 (inactive) |
| O=C(O)c1ccc(NC(=O)C2CCCCC2)cc1 | 1.11 (inactive) |
| O=C(NCc1cn2ccsc2n1)Nc1ccc(Cl)cc1 | 1.11 (inactive) |
| CCCOC(=O)Nc1sc2c(c1C(=O)OCC)CCC2 | 1.1 (inactive) |
| COc1cccc(-c2nnc(NC(=O)c3ccc(S(=O)(=O)N(CC(C)C)CC(C)C)cc3)o2)c1 | 3.77 (active) |
| CO/N=C(\C(=O)N[C@@H]1C(=O)N2C(C(=O)O)=C(COC(C)=O)CS[C@H]12)c1csc(N)n1 (stereo in doubt) | 1.08 (inactive) |
| CC(=O)NC(Cc1ccc(F)cc1)C(=O)O (stereo unspecified) | 1.02 (inactive) |
| COc1ccc(N(Cc2cc3cc(OC)ccc3[nH]c2=O)S(C)(=O)=O)cc1 | 3 (active) |
| Cc1nnc(SCC(=O)NCc2ccccc2)s1 | 1.06 (inactive) |
| Cc1occc1C(=O)Nc1nnc(-c2ccncc2)s1 | 2.2 (active) |
| NC(=O)C1CCN(C2OC(=O)c3ccccc32)CC1 (stereo unspecified) | 1.08 (inactive) |
| CN1C(=O)c2ccc(NC(=O)c3c(F)c(F)c(F)c(F)c3F)cc2C1=O | 2.11 (active) |
| COC(=O)c1ccc2c(c1)S(=O)(=O)NC(=NCCCN1CCOCC1)S2 | 1.06 (inactive) |
| O=C(Nc1ncc2c(n1)CC(c1ccco1)CC2=O)c1ccc(Cl)cc1 (stereo unspecified) | 1.05 (inactive) |
| O=[n+]1c2c(n([O-])c3cc(Br)ccc31)CCC2 | 1.07 (inactive) |
| Clc1ccc(Cc2nnc(-c3cccs3)o2)cc1 | 1.11 (inactive) |
| CCOc1ccc(CCNC(=O)C2CCN(c3ccc(N4CCOCC4)nn3)CC2)cc1OCC | 4.91 (active) |
| CC1(C)CC(=O)c2cc(OCC(=O)NCC3CCCO3)ccc2O1 (stereo unspecified) | 5.06 (active) |
| CCOC(=O)CSc1nccc(N(C)C)c1C#N | 1.09 (inactive) |
| CN(C(=O)c1ccno1)c1nnc(-c2cccnc2)s1 | 1.68 (inactive) |
| CCOc1ccccc1NC(=O)CCN1CCN(S(=O)(=O)c2ccc(OC)cc2)CC1 | 1 (inactive) |
| COc1cc(NS(=O)(=O)c2ccccc2)ccc1-n1nc(C)cc1C | 1.12 (inactive) |
| COC(=O)C1C(=O)CC(C)(O)C(C(=O)OC)C1c1ccc2c(c1)OCO2 (stereo unspecified) | 1.09 (inactive) |
| O=C(CSc1nc(-c2ccco2)cc(C(F)(F)F)n1)N1CCc2ccccc2C1 | 1.1 (inactive) |

| Compound | fluorescence fold increase |
| --- | --- |
| O=C(Nc1nncs1)c1ccccc1NS(=O)(=O)c1cccs1 | 2.5 (active) |
| O=C(Nc1ccccc1N1CCN(C(=O)c2ccccc2)CC1)c1ccc2c(c1)OCO2 | 1.1 (inactive) |
| Cc1ccc(S(=O)(=O)NCc2nc3ccccc3c(=O)n2N)cc1 | 1.1 (inactive) |
| COCCCNC(=O)CSc1nc2ccc(N3CCOCC3)cc2c(=O)n1CCc1ccccc1 | 2.61 (active) |
| Cc1cc2nc(-c3ccc(NC(=O)c4cccnc4)cc3)oc2cc1C | 2.26 (active) |
| CCCCN(CCCC)C(=O)CCS(=O)(=O)c1ccc2c(c1)n(C)c(=O)c(=O)n2C | 1.23 (inactive) |
| Cn1nnc2cc(C(=O)NCCC3=CCCCC3)ccc21 | 1.03 (inactive) |
| O=C(Nc1c2c(nn1-c1ccc(F)cc1)CS(=O)C2)C12CC3CC(CC(C3)C1)C2 (stereo unspecified) | 1.05 (inactive) |
| Cc1ccc(C(CC(=O)O)Nc2nc(N3CCCCC3)nc(N3CCCCC3)n2)cc1 (stereo unspecified) | 1.14 (inactive) |
| CCCn1c(O)c(CN2CCCC(C)C2)c(C)c(C#N)c1=O (stereo unspecified) | 1.26 (inactive) |
| CCOC(=O)c1sc(/N=C/Nc2nc(C)c(C(=O)OCC)s2)nc1C | 4.03 (active) |
| CCCOC(=O)CC1C(=O)NCCN1Cc1ccc(F)cc1 (stereo unspecified) | 1.06 (inactive) |
| Cc1ccccc1CSc1nnc(-c2ccccn2)n1N | 1.08 (inactive) |
| CCCCC(=O)N1CC2(C)CN(C(=O)CCCC)CC(C)(C1)C2=O | 1.09 (inactive) |
| O/N=C(\c1ccc2c(c1)OCCO2)C1CCCCC1 | 1.08 (inactive) |
| COc1ccc2c(c1OC)C(=O)OC2c1c(O)nc(SC)n(-c2ccccc2)c1=O (stereo unspecified) | 1.06 (inactive) |
| CCOc1ccccc1-n1c(SCC(=O)NCc2ccco2)nnc1-c1ccncc1 | 1.07 (inactive) |
| Cc1ccnc(N2CCN(C(=O)CSc3nc4ccccc4nc3N3CCCCC3)CC2)c1 | 1.18 (inactive) |
| CCn1c(=N)c(C(=O)NCCCOC)cc2c(=O)n3cccc(C)c3nc21 | 3.83 (active) |
| O=c1c2[nH]c3ccc(Cl)cc3c2ncn1Cc1ccccn1 | 1.12 (inactive) |
| O=C(Nc1ccncc1)c1c(F)cccc1F | 1.11 (inactive) |
| CCCS(=O)(=O)N1CCC(C(=O)NCCc2ccc(OC)c(OC)c2)CC1 | 1.09 (inactive) |
| CCOc1cc(NC(=O)c2ccco2)c(OCC)cc1NC(=O)COc1ccccc1 | 3.91 (active) |
| COc1ccccc1N1CCN(C(=O)c2cc3c(-c4ccc(Cl)cc4)nn(C)c3s2)CC1 | 1.07 (inactive) |

| Compound | fluorescence fold increase |
| --- | --- |
| CC(=O)N=c1ncn(CC(COC(C)=O)OC(C)=O)c2nc[nH]c12 (stereo unspecified) | 1.07 (inactive) |
| O=c1c2cc3c(=O)n(CC4CCCO4)c(=O)c3cc2c(=O)n1CC1CCCO1 (stereo unspecified) | 1.07 (inactive) |
| COCCCNC(=O)c1c(F)c(F)c(F)c(F)c1F | 1.04 (inactive) |
| COCCNC(=O)COc1ccc(C)c(C)c1 | 1.07 (inactive) |
| CCOC(=O)CCc1c(C)c(C#N)c2[nH]c3ccccc3n2c1=O | 2.29 (active) |
| Cc1ccc2c(c1)sc1ncc(NC(=O)c3ccccc3)c(=O)n12 | 2.43 (active) |
| Cc1ccccc1CN1CCN(CC(=O)NCc2ccccn2)C1=O | 1.13 (inactive) |
| CCOC(=O)c1cc2occc2n1CC(=O)NC1CCC(C)CC1 (stereo unspecified) | 1.03 (inactive) |
| COc1cccc(-c2nc3cc(C)ccc3o2)c1 | 1.2 (inactive) |
| CCCC(=O)Nc1ccc2c(c1)nc1n2CCSC1 | 1.21 (inactive) |
| Cc1ccc(C)c(NC(=O)CSc2nnc(Cc3cccn3C)n2-c2ccc(F)cc2)c1 | 1.08 (inactive) |
| CCOC(=O)C1CCN(C(=O)c2oc3ccc(S(=O)(=O)N4CCCCCC4)cc3c2C)CC1 | 1.08 (inactive) |
| CCOC(=O)c1sc2nc(CSCC(=O)OCc3ccc(C(=O)OC)o3)[nH]c(=O)c2c1C | 1.46 (inactive) |
| O.O.O.O=S(=O)([O-])OC[C@H]1O[C@@H](O[C@]2(COS(=O)(=O)[O-])O[C@H](OS(=O)(=O)[O-])[C@@H](OS(=O)(=O)[O-])[C@@H]2OS(=O)(=O)[O-])[C@H](OS(=O)(=O)[O-])[C@@H](OS(=O)(=O)[O-])[C@@H]1OS(=O)(=O)[O-].[Al] | 1.14 (inactive) |
| CCN(CC)S(=O)(=O)c1ccc2[nH]cc(C(=O)NCCc3ccccc3)c(=O)c2c1 | 1.58 (inactive) |
| CCC(C)(C)n1nnnc1C(c1cccs1)N1CCN(c2nc3ccccc3s2)CC1 (stereo unspecified) | 1.35 (inactive) |
| Cc1c(C(=O)OCC(=O)N(CCC#N)c2ccccc2)oc2c1ccc1ccccc12 | 2.16 (active) |
| Cc1ccc2c(c1)N(CCCC(=O)NCc1cccnc1)C(=O)CO2 | 1.1 (inactive) |
| CS(=O)(=O)NCc1ccc(C(=O)NCc2ccccc2)cc1 | 1.04 (inactive) |
| CCOC(=O)c1cc(-c2ccc(Cl)s2)nc2c1c(C)nn2C | 3.19 (active) |
| Cc1cccc(-n2c(N)cc(=O)nc2SC(C)C(=O)NC2CCCCC2)c1 (stereo unspecified) | 1.06 (inactive) |
| CCCSC1=C(C#N)C(c2ccccc2C)C(C(=O)OC)C(=O)N1 (stereo unspecified) | 1.13 (inactive) |
| O=C(CS(=O)(=O)Cc1ccccc1)NCC1CCCO1 (stereo unspecified) | 1.1 (inactive) |
| O=C(CC(NCCN1CCOCC1)C(=O)O)Nc1cccc(Cl)c1 (stereo unspecified) | 1.1 (inactive) |
